High-throughput results as filed in PubChem BioAssay.
CYP2C19 inh: blockers of cytochrome P450 2C19 activity – biochemical, luminescence, ADME assay, primary screen | CYP2C19 Supersomes, luciferin-H EGE luminescence, 30 min | inhibition, % at 5 µM | 96,000 compounds, 21% hits | AID 778, 2007;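 active = CYP2C19 inhibition above a set limit at 5 µM in the primary screen, cut at about 50% in these data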
PLAP act: PLAP enzyme activators, biochemical, luminescence, HTS. purified PLAP enzyme, luminescent substrate read-out; active compounds read high. Alkaline phosphatase, placental type (Homo sapiens), P05187. 96,000 compounds, 1.2% hits. AID 696, 2007. activation fold at 20 µM; in the data active = activation fold above about 2
Target sequence (P05187 whole entry, looked up): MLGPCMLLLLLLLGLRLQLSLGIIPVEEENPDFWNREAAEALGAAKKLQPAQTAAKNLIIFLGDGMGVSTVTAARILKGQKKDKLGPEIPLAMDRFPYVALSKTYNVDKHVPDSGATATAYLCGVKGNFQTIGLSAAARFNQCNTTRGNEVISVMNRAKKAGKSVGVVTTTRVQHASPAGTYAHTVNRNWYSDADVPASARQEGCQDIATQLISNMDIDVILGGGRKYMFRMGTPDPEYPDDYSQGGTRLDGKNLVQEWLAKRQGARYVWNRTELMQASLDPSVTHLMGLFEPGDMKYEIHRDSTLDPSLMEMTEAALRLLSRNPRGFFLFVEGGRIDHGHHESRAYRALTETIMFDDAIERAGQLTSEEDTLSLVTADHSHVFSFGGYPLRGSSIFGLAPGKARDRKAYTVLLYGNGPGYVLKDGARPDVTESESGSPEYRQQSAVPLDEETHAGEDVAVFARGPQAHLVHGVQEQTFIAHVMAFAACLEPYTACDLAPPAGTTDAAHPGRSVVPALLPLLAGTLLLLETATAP
CYP2C9 inhib: blockers of cytochrome P450 2C9 activity – biochemical, luminescence, ADME assay, primary screen | CYP2C9 Supersomes, luciferin-H conversion | inhibition, % at 5 µM | 96,000 compounds, 20% hits;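 active = blocking of liver enzyme CYP2C9 beyond about 50% at 5 µM, limit read from the data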
CYP2C9 act: human CYP2C9 activators, primary screen, biochemical, luminescence | Cytochrome P450 2C9 (Homo sapiens), P11712 | recombinant CYP2C9, luciferin-H conversion; active compounds read high; factor 1 = untreated enzyme, 0 = blocked | activation factor at 5 µM | 96,000 compounds, 1.4% hits;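 active = activation factor of 2 or more for CYP2C9 at a 5 µM dose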
CYP2C19 act: human CYP2C19 activators, primary screen, biochemical, luminescence; activation factor at 5 µM; 96,000 tested, under 10 active; recombinant CYP2C19, luciferin-H EGE luminescence; active compounds read high; 0 = fully inhibited enzyme, 1 = untreated enzyme; AID 1025, 2008;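 active = activation factor of at least 2 at 5 µM in the primary screen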
Hits are given with their value; . = inactive; / = no result given; ! = a repeat was not active. In the library only some 31% were active in any assay of this set; here they are far more common.

SMILES	CYP2C19 inh	PLAP act	CYP2C9 inhib	CYP2C9 act	CYP2C19 act
c1ccc(-n2c(-c3ccncc3)nnc2-c2cccs2)cc1	71	.	54	.	.
CCOC(=O)c1ccc(S(=O)(=O)Nc2cc(C(C)(C)C)no2)cc1	.	.	83	.	.
COc1ccc(C)cc1-n1nnnc1SCc1csc(C)n1	99	.	73	.	.
O=C(Nc1ccccc1N1CCCC1)c1ccc2c(c1)OCO2	71	.	53	.	.
O=P(O)(c1ccc(Cl)cc1)c1ccc(Cl)cc1	.	.	.	.	.
COc1ccc(Oc2nc3c(c(=O)n(C)c(=O)n3C)n2Cc2cccc(OC)c2)cc1	.	.	.	.	.
O=C(CCS(=O)(=O)c1cccs1)Nc1ccc(C(=O)NCc2ccccc2)cc1	78	.	60	.	.
O=C(Nc1c(-c2ccccc2)nc2sccn12)c1ccccc1	79	.	74	.	.
CCOC(=O)c1[nH]c(C)c(/C(O)=C2\C(=O)C(=O)N(CCN3CCOCC3)C2c2cccs2)c1C (configuration not stated)	.	.	.	.	.
COc1ccc(NC(=O)C2CCCCN2S(=O)(=O)c2ccc(F)cc2)cc1 (configuration not stated)	68	.	.	.	.
COC(=O)c1cc(-c2ccc(OC)c(OC)c2)n[nH]1	55	.	.	.	.
O=C(N/N=C/c1ccccc1)c1sccc1OCc1ccc(F)cc1	.	.	70	.	.
CCOc1ccc(C(=O)N(C)C2CCS(=O)(=O)C2)cc1 (configuration not stated)	.	.	.	.	.
CC(C)(Oc1ccc(Cl)cc1)C(=O)OCn1nnc2ccccc2c1=O	.	.	50.7	.	.
CCOC(=O)CSc1nc2c(sc(=S)n2Cc2ccco2)c(=O)n1-c1ccc(F)cc1	56	.	72	.	.
O=C(CC1CCCCC1)OCn1nnc2ccccc2c1=O	69.3	.	.	.	.
COC(=O)c1ccc2nc(C(F)(F)F)[nH]c2c1	.	.	.	.	.
CCCc1[nH]nc2c1C(C1CCCCC1)C(C#N)=C(N)O2 (configuration not stated)	.	.	.	.	.
CCCN1C(=O)c2ccc(C(=O)Nc3nccs3)cc2C1=O	.	.	.	.	.
O=c1cc(NC2CCCCCC2)[nH]c(=O)[nH]1	.	.	.	.	.
CCOC(=O)c1c(NC(=O)CSc2nnc(-c3cccnc3)n2Cc2ccco2)sc(C)c1C	.	.	66	.	.
O=C(Cn1cnc2sc(-c3ccccc3)cc2c1=O)NCc1ccco1	.	.	.	.	.
O=C(c1ccc(Br)o1)N1CCN(Cc2ccc3c(c2)OCO3)CC1	89.7	.	61.6	.	.
COc1ccc(F)cc1CN1CCN(C(=O)CCC(=O)Nc2nnc(C(C)C)s2)CC1	.	.	.	.	.
Cc1nc2c3ccccc3nc(SCC(=O)N3CC(C)CC(C)C3)n2n1 (configuration not stated)	54	.	.	.	.
SMILES	CYP2C19 inh	PLAP act	CYP2C9 inhib	CYP2C9 act	CYP2C19 act
O=C(c1ccco1)N1CCN(S(=O)(=O)c2ccc(F)cc2)CC1	52.8	.	.	.	.
COc1ccc(CNC(=O)c2cccs2)cc1	94	.	.	.	.
CCN(CCNC(=O)C1CCCN(S(=O)(=O)c2cnc[nH]2)C1)c1ccccc1 (configuration not stated)	90	.	95	.	.
Cc1ccc(NC(=O)C(=O)c2c(-c3ccccc3)cc3ccccn23)cc1S(=O)(=O)N1CCOCC1	87.6	.	.	.	.
CCCCn1c(SCc2c(C)noc2C)nc2cc(S(N)(=O)=O)ccc21	.	.	.	.	.
Cc1c(CC(=O)O)c(=O)oc2cc(OCc3nn[nH]n3)ccc12	.	.	.	.	.
COc1ccc(-c2oc3ncn4nc(Cc5ccccc5)nc4c3c2-c2ccc(OC)cc2)cc1	.	.	.	.	.
O=C(CSc1nnc(-c2ccc(Br)cc2)o1)Nc1cccc2ccccc12	70	.	74	.	.
COCc1nnc(NS(=O)(=O)c2ccc(C)cc2)s1	.	.	52	.	.
Cc1cc(NC(=O)CN2CCN(c3ncccn3)CC2)no1	.	.	.	.	.
CCOC(=O)C1=C(CSc2nc(-c3ccccc3)ccc2C#N)OC(N)=C(C#N)C1c1ccccc1 (configuration not stated)	59.1	.	92.3	.	.
COc1ccc(C(C#N)C2(C)OCCO2)cc1OC (configuration not stated)	.	.	.	.	.
Cc1cccc(N/C(=N\S(=O)(=O)c2ccccc2)C(F)(F)F)c1	.	.	56.2	.	.
O=C(O)CCCC(=O)NCCc1ccncc1	.	.	.	.	.
O=C(CCn1c(=O)oc2ccccc21)N1CCN(C(c2ccccc2)c2ccccc2)CC1	.	.	66	.	.
COc1ccc(-c2[nH]ncc2-c2ccc3c(c2)OCCO3)c(O)c1	61.3	2.1	66.5	.	.
Nc1nc(-c2cccs2)c(NC(=O)c2ccccc2)s1	.	.	.	.	.
O=C(CSc1ccccc1)Nc1cccnc1	.	.	.	.	.
COc1ccc(-c2csc(C3=C(O)CN(Cc4ccc(Cl)cc4)C3=N)n2)cc1OC	.	.	89.4	.	.
O=C(COc1ccc(S(=O)(=O)N2CCCCC2)cc1)NCc1ccncc1	92	.	92	.	.
CCOC(=O)N1CCC(NC(=O)Cn2nc(-c3ccccc3)ccc2=O)CC1	.	.	.	.	.
C(#Cc1ccc(C#CCN2CCOCC2)cc1)CN1CCOCC1	.	.	.	.	.
CC1CCN(CCCOc2ccc(OCc3ccccc3)cc2)CC1	.	.	.	.	.
COc1ccc(CNC(=O)C(c2ccco2)N(Cc2cccs2)C(=O)Cc2cccs2)cc1 (configuration not stated)	.	.	.	.	.
O=C(CCCSc1nc2ccccc2s1)NC1=NCCS1	83	.	.	.	.
SMILES	CYP2C19 inh	PLAP act	CYP2C9 inhib	CYP2C9 act	CYP2C19 act
Cn1c(SCC(=O)NC(C)(C)C)nnc1-c1ccc(C(C)(C)C)cc1	.	.	53	.	.
Cc1ccnc(N2CCC(C(=O)Nc3nnc(C)s3)CC2)n1	.	.	.	.	.
Cc1ccc(-c2cc(C(=O)N3CCCc4ccccc43)c3ccccc3n2)cc1	71	.	93	.	.
Cc1ccccc1-c1nnc(-c2ccccc2)o1	.	.	.	.	.
CC(=O)c1c(C(C)=O)c(C)n(Cc2ccccc2)c1C	.	.	.	.	.
Brc1ccc(-c2nc(N/N=C/c3cccnc3)c3ccccc3n2)cc1	.	.	64.0	.	.
O=C(Cn1nc(-c2ccccc2)nc1-c1ccccc1)N1CCOCC1	.	.	.	.	.
Cn1c(SCC(=O)NCCc2ccccc2)nnc1-c1ccco1	.	.	.	.	.
